Values without a mark were called inactive. Results filed as inconclusive are left out. Calls of active or inactive are those of the source. Unless noted, calls follow the shape of the dose curve; as a rule, active = well fitted curve in the direction sought with a large enough effect in the repeat runs; inconclusive = weak or mixed curves; inactive = no such curve, though single readings can be large; an effect the other way counts as inactive or inconclusive.

Drawing on PubChem BioAssay (Tox21), this text covers Potency, outcome and max activation for eight compounds.

Experiment [1] in a line: qHTS assay to identify small molecule agonists of the estrogen receptor alpha (ER-alpha) signaling pathway in the presence of an antagonist - cell viability counter screen (AID 1259386).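 Also: series mostly up to about 92 µM; cells exposed to compounds for 22 h at 37 °C before the viability read; nearly all actives have a fitted effect of over 30% in size.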 The essentials:
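In this counter screen, compound effects on VM7Luc4E2 viability were tested in the presence of the antagonist ICI-182,780 at 10.0nM final. Compounds were dosed at 15 concentrations, exposure lasted 22hr, and the CellTiter-Fluor signal was read.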
In general terms: Quantitative high-throughput screening tests each substance at several concentrations.

Experiment [2] addresses Progesterone receptor (Homo sapiens) (UniProt P06401). Briefly: qHTS assay to identify small molecule agonists of the progesterone receptor (PR) signaling pathway (AID 1346784; calls by dose curve; also: nearly all actives have a fitted effect of over 30% in size). The essentials: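 Beta-lactamase reporter read-out: after 16 hr compound treatment at 37C and a further 2 hr at room temperature with LiveBLAzer B/G FRET substrate, fluorescence was measured in PR-UAS-bla HEK 293T cells grown in 2% charcoal-stripped serum.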

The target is the same in experiment [3]. Briefly: qHTS assay to identify small molecule antagonists of the progesterone receptor (PR) signaling pathway (AID 1346795; active = well fitted inhibition curve with a large enough effect in the signal ratio in the repeat runs, not every such curve was filed as active; the % refers to the signal ratio). The essentials: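 Read-out is fluorescence from the LiveBLAzer B/G FRET substrate, cleaved by a UAS-controlled beta-lactamase in PR-UAS-bla HEK293T cells after 16 hr exposure to compound plus 1 nM promegestone (final), followed by 2 hr at room temperature.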

Experiment [4] is described as follows: qHTS assay to identify small molecule antagonists of the progesterone receptor (PR) signaling pathway - cell viability counter screen (AID 1346798).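 Also: HEK293T PR-UAS-bla cells stimulated with the agonist R5020; series mostly up to about 92 µM; nearly all actives have a fitted effect of over 50% in size.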 The essentials:
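HEK293T PR-UAS-bla, 2% charcoal-stripped FBS; 4 hr pre-plate; cpd + R5020, 16 h 37C; LiveBLAzer read first; then CellTiter-Glo 30 min RT, luminescence.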

Experiment [5] is described as follows: qHTS assay to identify small molecule antagonists of the TGF-beta/Smad signaling pathway - cell viability counter screen (AID 1346824). Also: nearly all actives have a fitted effect of over 50% in size. An outline of the steps: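 SBE-bla HEK 293T cells, incubated overnight, then compound plus 0.25 ng/mL TGF-beta1 (stock added) for 5 hr at 37 C. Viability was read in the same wells by CellTiter-Glo luminescence after 30 min at room temperature.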

Experiment [6] can be described thus: qHTS assay to identify small molecule agonists of the TGF-beta/Smad signaling pathway - cell viability counter screen (AID 1346829). Also: top concentration of the series differs between compounds; nearly all actives have a fitted effect of over 45% in size. An outline of the steps:
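Cytotoxicity counter screen: CellTiter-Glo luminescence (30 min, room temperature) measured in the SBE-bla HEK 293T reporter wells after 5 hr compound treatment at 37 C and the 2 hr substrate step.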

Experiment [7] has as its target Thyrotropin-releasing hormone receptor (Homo sapiens) (UniProt P34981). Briefly: qHTS assay to identify small molecule antagonists of the thyrotropin-releasing hormone receptor (TRHR) signaling pathway (AID 1346877; active = well fitted inhibition curve with a large enough effect in the repeat runs, not every such curve was filed as active; also: series mostly up to about 51 µM). The essentials:
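Kinetic fluorescence (3 min, 1 s resolution) following stimulation with TRH at 1 nM final; HEK293 cells bearing human TRHR; 5 min compound preincubation at RT; concentration-response over 15 points, triplicates.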

For experiment [8] the target is unchanged. Briefly: qHTS assay to identify small molecule agonists of the thyrotropin-releasing hormone receptor (TRHR) signaling pathway (AID 1346891; calls by dose curve; also: series mostly up to about 58 µM). The essentials: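 Intracellular calcium rise, read as fluorescence every second for 3 min, served as the agonist signal in dye-loaded HEK293 cells expressing TRHR; each compound ran at 15 concentrations in triplicate.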

The nature of experiment [9]: Human pregnane X receptor (PXR) small molecule agonists, qHTS cell viability counter screen (AID 1346977). Also: nearly all actives have a fitted effect of over 50% in size. An outline of the steps:
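PXR-Luc HepG2, 2,000 cells/well, 5% charcoal-stripped FBS; 5hr settle; cpd 24hr, 37C/5% CO2; CellTiter-Fluor at 23hr, read 1hr later (fluorescence).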

A short description of experiment [10]: Caspase-3/7 induction in HepG2 cells by small molecules, qHTS assay (AID 1346978). Also: nearly all actives have a fitted effect of over 15% in size. The essentials: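 Wild-type HepG2 cells, 2,000/well, settled 5 hr at 37 C and 5% CO2, then compound-treated for 17 hr; caspase-3/7 activity read by luminescent Caspase-Glo 3/7 after 30 min at room temperature.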
Experiment [11] is described as follows: Caspase-3/7 induction in CHO-K1 cells by small molecules, qHTS cell viability counter screen (AID 1346979). Also: nearly all actives have a fitted effect of over 35% in size. The essentials: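 Cells (CHO-K1, wild type) are plated at 1,500 per well and incubated 5hr. Test compounds in DMSO are then pinned in, followed by 16hr at 37C and 5% CO2. Viability is read by CellTiter-Fluor fluorescence after 1hr.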
A short description of experiment [12]: Caspase-3/7 induction in CHO-K1 cells by small molecules, qHTS assay (AID 1346980). Also: nearly all actives have a fitted effect of over 15% in size. The essentials:
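Wild-type CHO-K1 cells exposed to compounds for 17hr at 37 C, 5% CO2. Caspase-3/7 activity then measured by Caspase-Glo 3/7 luminescence after 30min at room temperature.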

Experiment [13] can be described thus: Caspase-3/7 induction in HepG2 cells by small molecules, qHTS cell viability counter screen (AID 1346981). Also: series mostly up to about 92 µM; nearly all actives have a fitted effect of over 30% in size. An outline of the steps:
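In this quantitative HTS counter screen, compounds delivered in DMSO were left on unmodified HepG2 cells for 16 hr at 37 C. Viability was then determined fluorometrically with CellTiter-Fluor, in parallel with caspase-3/7 induction in the same wells.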

Experiment [14] has as its target Nuclear receptor subfamily 1 group I member 2 (Homo sapiens) (UniProt O75469). The experiment in a line: Human pregnane X receptor (PXR) small molecule agonists, qHTS assay (AID 1346982). Also: nearly all actives have a fitted effect of over 35% in size. Also: potency is read from the fitted curve at half-maximal effect. An outline of the steps:
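Reporter HepG2 cells expressing PXR-Luc are cultured in charcoal-stripped FBS (5%), treated with compounds for 24 hr at 37 C, and assayed by ONE-Glo luminescence after 30 min at room temperature.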

The target in experiment [15] is Nuclear receptor subfamily 1 group I member 2 (Rattus norvegicus) (UniProt Q9R1A7). The experiment in a line: Rat pregnane X receptor (rPXR) activation by small molecules, qHTS assay (AID 1346983). Also: nearly all actives have a fitted effect of over 20% in size. As to conditions: rPXR luciferase reporter cells, One-Glo luminescence, 24 h; active compounds read high. The essentials:
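Cell-based rPXR activation assay: rPXR cells, 2,000 per well, rested 5hr at 37 C, then exposed to compounds in DMSO for 24 hr at 37 C. Luciferase activity read by One-Glo luminescence after 30 min at room temperature.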

The target in experiment [16] is Nuclear receptor subfamily 1 group I member 2 (Homo sapiens) (UniProt O75469). Briefly: CYP3A4 induction through human pregnane X receptor (PXR) by small molecules, qHTS assay (AID 1346984). Also: nearly all actives have a fitted effect of over 40% in size. An outline of the steps: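 Induction measured in HepG2-based DPX-2 cells co-expressing human PXR and a CYP3A4 promoter-driven luciferase. After a 24-hour compound exposure, cells received CYP3A4 luciferin substrate at 3uM final for 3 hours, and light output was then recorded.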

Experiment [17] has as its target Acetylcholinesterase (Homo sapiens) (UniProt P22303). Briefly: Acetylcholinesterase (AChE) small molecule antagonists: colormetric cell-based qHTS assay (AID 1347395; calls by dose curve; also: nearly all actives have a fitted effect of over 30% in size). The essentials: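 Colorimetric read-out: DTNB detects thiocholine released when cellular AChE in SH-SY5Y cells hydrolyses acetylthiocholine. Cells attached overnight, received compound for 30 min at 37 C, then substrate mix for 90 min at 37 C.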

The nature of experiment [18]: qHTS assay to identify small molecule agonists of the progesterone receptor (PR) signaling pathway - cell viability counter screen (AID 1346799; calls by dose curve; also: nearly all actives have a fitted effect of over 45% in size). The essentials:
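Luminescence from CellTiter-Glo, added after the beta-lactamase FRET read in the same wells, gave cytotoxicity in PR-UAS-bla HEK293T cells treated with compounds for 16 hr at 37C.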

Experiment [19] can be described thus: qHTS assay to identify small molecule agonists of the TGF-beta/Smad signaling pathway (AID 1346859; active = well fitted activation curve with a large enough effect in the signal ratio in the repeat runs, not every such curve was filed as active; the % refers to the signal ratio; also: series mostly up to about 77 µM). The essentials: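 SBE-bla HEK 293T, 4,000 cells/well, plated o/n; cpd in DMSO, 5 hr, 37 C/5% CO2; B/G FRET substrate 2 hr RT; ex 405, em 460/530 nm.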
The target in experiment [20] is Nuclear receptor subfamily 1 group I member 2 (Homo sapiens) (UniProt O75469). The experiment in a line: Human pregnane X receptor (PXR) activation by small molecules, qHTS assay (AID 1346985). Also: nearly all actives have a fitted effect of over 40% in size. The essentials:
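DPX-2 cells (HepG2 co-transfected with a PXR response element and a CYP3A4-promoter luciferase construct) were seeded at 2,000 per well, rested 5 hr at 37C, then exposed to DMSO-dissolved compounds for 24 hr. Activation was read as luciferase luminescence.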
% is scaled to controls: 0 for no effect and ±100 for the full control effect.

Nuclear receptor subfamily 1 group I member 2 (Homo sapiens), sequence (O75469 whole entry, looked up): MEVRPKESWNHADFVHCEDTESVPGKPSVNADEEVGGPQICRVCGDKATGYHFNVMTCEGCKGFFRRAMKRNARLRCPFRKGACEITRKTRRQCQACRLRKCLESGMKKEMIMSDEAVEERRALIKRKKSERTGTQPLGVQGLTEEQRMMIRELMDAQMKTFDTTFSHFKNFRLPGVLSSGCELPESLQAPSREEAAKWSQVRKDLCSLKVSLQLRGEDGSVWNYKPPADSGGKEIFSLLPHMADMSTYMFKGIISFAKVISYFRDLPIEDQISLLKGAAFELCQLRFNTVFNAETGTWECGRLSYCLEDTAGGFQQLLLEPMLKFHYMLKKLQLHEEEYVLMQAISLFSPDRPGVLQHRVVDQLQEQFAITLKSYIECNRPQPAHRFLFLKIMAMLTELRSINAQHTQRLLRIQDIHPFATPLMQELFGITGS
Acetylcholinesterase (Homo sapiens), sequence (P22303 whole entry, looked up): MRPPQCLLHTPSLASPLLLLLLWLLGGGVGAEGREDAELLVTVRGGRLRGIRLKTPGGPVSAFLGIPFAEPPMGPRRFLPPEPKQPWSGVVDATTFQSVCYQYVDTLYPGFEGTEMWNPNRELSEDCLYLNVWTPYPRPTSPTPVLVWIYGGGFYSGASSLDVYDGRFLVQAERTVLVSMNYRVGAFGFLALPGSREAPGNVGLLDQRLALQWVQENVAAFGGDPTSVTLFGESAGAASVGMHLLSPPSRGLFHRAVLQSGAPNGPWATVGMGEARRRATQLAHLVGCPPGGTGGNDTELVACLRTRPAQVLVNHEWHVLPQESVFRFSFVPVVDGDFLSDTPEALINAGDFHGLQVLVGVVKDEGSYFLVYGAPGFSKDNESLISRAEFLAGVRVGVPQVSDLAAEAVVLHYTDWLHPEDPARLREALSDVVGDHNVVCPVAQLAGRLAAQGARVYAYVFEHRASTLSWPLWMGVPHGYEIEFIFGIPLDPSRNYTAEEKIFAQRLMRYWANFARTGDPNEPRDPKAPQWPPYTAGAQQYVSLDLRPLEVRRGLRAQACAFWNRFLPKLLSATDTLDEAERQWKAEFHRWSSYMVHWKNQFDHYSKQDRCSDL
Progesterone receptor (Homo sapiens), sequence (P06401 whole entry, looked up): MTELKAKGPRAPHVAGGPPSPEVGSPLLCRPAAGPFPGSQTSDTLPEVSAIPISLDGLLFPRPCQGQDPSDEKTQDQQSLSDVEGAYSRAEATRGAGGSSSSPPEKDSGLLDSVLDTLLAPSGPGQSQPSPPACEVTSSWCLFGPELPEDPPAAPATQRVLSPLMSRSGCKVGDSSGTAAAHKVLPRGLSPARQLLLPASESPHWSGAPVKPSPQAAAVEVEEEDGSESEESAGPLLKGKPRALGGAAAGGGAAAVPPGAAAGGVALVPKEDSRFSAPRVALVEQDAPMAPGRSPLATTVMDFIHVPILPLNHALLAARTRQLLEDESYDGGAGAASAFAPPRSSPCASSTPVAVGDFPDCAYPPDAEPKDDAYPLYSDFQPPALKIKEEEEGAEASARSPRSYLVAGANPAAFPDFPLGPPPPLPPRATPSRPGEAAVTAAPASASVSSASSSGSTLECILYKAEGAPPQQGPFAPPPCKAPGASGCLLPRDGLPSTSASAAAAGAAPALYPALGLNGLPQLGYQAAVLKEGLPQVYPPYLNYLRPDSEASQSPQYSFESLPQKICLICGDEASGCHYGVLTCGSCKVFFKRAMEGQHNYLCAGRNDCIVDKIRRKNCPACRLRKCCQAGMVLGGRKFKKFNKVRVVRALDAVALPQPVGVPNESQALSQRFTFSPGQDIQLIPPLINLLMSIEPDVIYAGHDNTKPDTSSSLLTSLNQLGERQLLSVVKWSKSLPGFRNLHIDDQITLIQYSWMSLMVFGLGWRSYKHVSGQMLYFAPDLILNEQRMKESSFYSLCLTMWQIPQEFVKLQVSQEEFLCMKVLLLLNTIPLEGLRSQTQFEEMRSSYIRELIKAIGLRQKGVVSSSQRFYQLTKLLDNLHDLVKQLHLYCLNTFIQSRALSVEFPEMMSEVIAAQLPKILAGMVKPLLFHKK
Thyrotropin-releasing hormone receptor (Homo sapiens), sequence (P34981 whole entry, looked up): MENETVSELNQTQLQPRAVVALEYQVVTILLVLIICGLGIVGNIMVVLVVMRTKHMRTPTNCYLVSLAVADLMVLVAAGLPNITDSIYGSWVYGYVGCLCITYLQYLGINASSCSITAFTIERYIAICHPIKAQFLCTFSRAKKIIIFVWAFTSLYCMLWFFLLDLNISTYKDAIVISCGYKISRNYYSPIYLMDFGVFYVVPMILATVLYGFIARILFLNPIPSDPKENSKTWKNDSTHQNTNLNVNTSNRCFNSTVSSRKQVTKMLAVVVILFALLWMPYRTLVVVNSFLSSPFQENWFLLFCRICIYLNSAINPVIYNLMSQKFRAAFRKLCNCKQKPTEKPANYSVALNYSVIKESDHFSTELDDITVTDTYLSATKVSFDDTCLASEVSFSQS
Nuclear receptor subfamily 1 group I member 2 (Rattus norvegicus), sequence (Q9R1A7 whole entry, looked up): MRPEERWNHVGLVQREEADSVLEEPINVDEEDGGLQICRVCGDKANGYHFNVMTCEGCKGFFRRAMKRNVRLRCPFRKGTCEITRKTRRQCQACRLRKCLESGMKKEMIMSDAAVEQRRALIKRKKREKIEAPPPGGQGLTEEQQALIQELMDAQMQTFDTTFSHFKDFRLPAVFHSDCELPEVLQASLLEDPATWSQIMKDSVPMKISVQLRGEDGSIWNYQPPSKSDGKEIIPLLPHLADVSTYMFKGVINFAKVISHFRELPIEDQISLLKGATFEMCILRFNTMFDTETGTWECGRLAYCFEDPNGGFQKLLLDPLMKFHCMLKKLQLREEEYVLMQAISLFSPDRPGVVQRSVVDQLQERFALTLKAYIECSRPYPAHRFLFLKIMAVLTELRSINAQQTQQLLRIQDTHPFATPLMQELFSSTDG

As to `C=CCN1C[C@H](C)N([C@H](c2ccc(C(=O)N(CC)CC)cc2)c2cccc(OC)c2)C[C@H]1C`, the Potency entry in experiment [1], in experiment [2], in experiment [3], in [4], in experiment [5] and in [6] was “inactive” each time. The Potency entry in [7], in [9], in experiment [10], in experiment [11], in experiment [12] and in [13] was “inactive” each time. Also, the Potency entry in experiment [17] was “inactive”. For the same compound, the call in [8] and in experiment [16] was inactive. Also, the Potency in experiment [14] is 11.9 µM (active). For the same compound, the max activation in [15] is 5.88%.

With `CCCC[N+]1(C)[C@@H]2CC(OC(=O)[C@H](CO)c3ccccc3)C[C@H]1[C@@H]1O[C@@H]12` (some centres undefined), the Potency entry in experiment [1], in experiment [2], in experiment [3], in experiment [18], in [5] and in experiment [7] was “inactive” throughout. Moreover, the Potency result in experiment [9], in [10], in experiment [11], in experiment [12], in [14] and in [20] was “inactive” in each case. Besides, the Potency entry in [17] was “inactive”. Further, the compound was called inactive in [19], in experiment [8] and in [16]. In [15], the max activation is -0.805%.

With `O=C(O)COc1cc(Cl)c(Cl)cc1Cl`, the Potency result in experiment [1], in experiment [2], in [3], in experiment [4], in [5] and in [6] was “inactive” in each case. In addition, the Potency entry in experiment [9], in experiment [10], in experiment [11], in [12], in [13] and in experiment [14] was “inactive” throughout. Also, the Potency result in experiment [17] is “inactive”.

For the compound `OCCCl`, the Potency entry in [1], in experiment [2], in [3], in experiment [18], in experiment [5] and in [9] was “inactive” throughout. Further, the Potency entry in experiment [10], in experiment [12], in [13], in experiment [14] and in [17] was “inactive” each time. In experiment [19], the outcome was inactive.

For the compound `CC[N+]1(C)CCCC(OC(=O)C(O)(c2ccccc2)c2ccccc2)C1` (centres undefined), the Potency entry in experiment [1], in [2], in [3], in experiment [4], in [5] and in [6] was “inactive” in each case. In addition, the Potency result in [7], in experiment [9], in experiment [10], in experiment [12], in experiment [14] and in experiment [20] was “inactive” each time. The Potency result in experiment [17] was “inactive”. Also, the compound was classed as inactive in experiment [19], in experiment [8] and in experiment [16]. For the same compound, in [15], the max activation is 2.38%.

As for `CC(C)(c1ccccc1)c1cc(-n2nc3ccccc3n2)c(O)c(C(C)(C)c2ccccc2)c1`, the Potency result in [1], in experiment [2], in [3], in experiment [4], in experiment [5] and in experiment [7] was “inactive” in each case. The Potency entry in experiment [9], in experiment [10], in experiment [11], in experiment [13], in [14] and in [17] was “inactive” each time. The compound was classed as inactive in [19] and in experiment [8].

Regarding `CCCCC(CC)CO[N+](=O)[O-]` (centres undefined), the Potency result in experiment [1], in experiment [2], in [3], in experiment [4], in experiment [5] and in experiment [7] was “inactive” in each case. Besides, the Potency result in [9], in [10], in experiment [11], in [12], in experiment [13] and in experiment [14] was “inactive” each time. Moreover, the Potency result in experiment [17] is “inactive”. Besides, in [19], the compound was classed as inactive.

Consider `C=CC(=O)NC(C)(C)CC(C)=O`, for which the Potency entry in [1], in [2], in experiment [3], in experiment [18], in experiment [5] and in experiment [6] was “inactive” in each case. In addition, the Potency result in [7], in [9], in experiment [10], in experiment [11], in [13] and in experiment [14] was “inactive” in each case. For the same compound, the Potency result in [17] is “inactive”. Also, the compound was classed as inactive in experiment [19] and in experiment [8].
